Compounds with a hit are over-represented: about 0.81% of the library has one in this group of screens.
TRHR PAM: qHTS for Small Molecule Agonists and Allosteric Enhancers of Human TRH Receptor: Primary Screen for Enhancers; Thyrotropin-releasing hormone receptor (Homo sapiens), P34981; 0.66% of 360,000 active; AID 493056, 2011; enhancement, % at 2 µM; TRHR cells, fluo-8 calcium fluorescence, EC20 TRH enhancement; in the data active = enhancement above about 30%
Target sequence (P34981 whole entry, looked up): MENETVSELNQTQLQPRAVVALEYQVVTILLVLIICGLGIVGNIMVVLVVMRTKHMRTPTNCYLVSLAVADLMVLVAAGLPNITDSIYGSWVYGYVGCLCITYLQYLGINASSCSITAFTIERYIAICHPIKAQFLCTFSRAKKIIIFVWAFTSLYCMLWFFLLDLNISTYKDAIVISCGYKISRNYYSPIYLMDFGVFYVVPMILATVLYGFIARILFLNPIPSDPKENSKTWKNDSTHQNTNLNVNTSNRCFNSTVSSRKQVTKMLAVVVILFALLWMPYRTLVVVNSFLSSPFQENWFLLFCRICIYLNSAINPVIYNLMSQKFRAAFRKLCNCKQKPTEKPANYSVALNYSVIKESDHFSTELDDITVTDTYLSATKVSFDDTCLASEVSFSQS
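TRHR-expressing cells loaded with fluo-8 calcium dye were read kinetically (ex 480/em 530) during compound addition, then stimulated with an EC20 of TRH (10 nM final). Enhancement of the Gq-mediated intracellular calcium response was scored.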
TRPML1 inh: qHTS for Inhibitors of the Human Mucolipin Transient Receptor Potential 1 (TRPML1). Mucolipin-1 (Homo sapiens), Q9GZU1. TRPML1-inducible cells, Ca2+ dye fluorescence, FDSS; stronger effect = lower value; inhibition of EC80 agonist-evoked calcium signal. activity change, negative = inhibition, % (no concentration beside the values). 0.02% of 390,000 active. AID 624415, 2012; in the data active = activity change below about -50%; inconclusive = between about -30% and that limit;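 note: stimulus is agonist 54-4 at its EC80 concentration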
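Tet-induced TRPML1-DL cells loaded with Ca8 no-wash calcium dye were read kinetically on FDSS. Compound addition was followed by EC80 agonist 54-4 (4 uM final); inhibition was read over 110 s.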
TRHR ag: qHTS for Small Molecule Agonists and Allosteric Enhancers of Human TRH Receptor: Primary Screen for Agonists; TRHR cells, calcium flux fluo-8, FDSS agonist mode; Thyrotropin-releasing hormone receptor (Homo sapiens), P34981; 0.18% of 360,000 active; activation, % at 2 µM; in the data active = activation above about 30%
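Agonist-mode FDSS calcium read (Ex 480/Em 530, 1 s cycles) in 1536-well TRHR cells with fluo-8 dye, after 10-cycle baseline and 23 nL compound addition; TRH at EC20 (10 nM final) added afterwards for the enhancer phase.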
TRPML1 ag: qHTS for Agonists of the Human Mucolipin Transient Receptor Potential 1 (TRPML1); 0.12% of 410,000 active; activation, % (test concentration not listed); TRPML1-expressing cells, Ca2+ dye fluorescence, FDSS; in the data active = activation above about 50%; inconclusive = mostly about 30% to 49%
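In this qHTS format, compounds were pin-transferred onto Ca8-dye-loaded TRPML1-DL cells induced with Tet overnight, and intracellular Ca2+ fluorescence was recorded kinetically for 110 s after a 10 s baseline. A subsequent 4uM final 54-4 (EC80) addition followed by a second 110 s read served as the antagonist phase.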
A number is an active result.

CSc1oc(-c2ccc(F)cc2)nc1S(=O)(=O)c1ccc(F)cc1 was read as TRHR PAM inactive, TRPML1 inh inactive, TRHR ag inactive and TRPML1 ag inactive.
O=C(c1cccs1)N1CCN(Cc2nc3ccccc3c(=O)[nH]2)CC1 was read as TRHR PAM inactive, TRPML1 inh inactive, TRHR ag inactive and TRPML1 ag inactive.
For C[N+]1(CC(=O)c2c3ccccc3cc3ccccc23)CCOCC1 the results were TRPML1 ag inactive.
Screening COc1ccc(/C=C(/C#N)c2nc(-c3ccc(-c4ccccc4)cc3)cs2)cc1 returned TRHR PAM inactive, TRPML1 inh inactive, TRHR ag inactive and TRPML1 ag inactive.
CC(=O)c1cccc(NC(=O)N2CCN(S(C)(=O)=O)CC2)c1 was read as TRHR PAM 34, TRPML1 inh inactive, TRHR ag inactive and TRPML1 ag inactive.
Screening Cc1ccc(C(=O)NCc2nnnn2-c2ccc(C)c(C)c2)cc1 returned TRHR PAM inactive, TRPML1 inh inactive, TRHR ag inactive and TRPML1 ag inactive.
Cc1ccc(C)c(NC(=O)Cn2cc(C(=O)C3CC3)c3ccccc32)c1 was read as TRHR PAM inactive, TRPML1 inh inactive, TRHR ag inactive and TRPML1 ag inactive.
Screening c1ccc(Nc2nc(N3CCOCC3)nc(N3CCOCC3)n2)cc1 returned TRHR PAM 39.4, TRPML1 inh inactive, TRHR ag inactive and TRPML1 ag inactive.
Screening CCOc1ccc(Nc2c(S(=O)(=O)c3ccc(C)cc3)cnc3ccc(F)cc23)cc1 returned TRHR PAM inactive, TRPML1 inh inactive, TRHR ag inactive and TRPML1 ag 63.
N#Cc1nc(Nc2cc(F)cc(F)c2)nc(NC2CCCC2)n1 was read as TRHR PAM inactive and TRHR ag inactive.
`CNC(=O)c1ccccc1NC(=O)C1CC(=O)N(C(C)C)C1` (stereo not given) gave TRHR PAM 37, TRPML1 inh inactive, TRHR ag inactive and TRPML1 ag inactive.
For CS(=O)(=O)c1oc(-c2ccc(F)cc2)nc1S(=O)(=O)c1ccc(Cl)cc1 the results were TRHR PAM 49, TRPML1 inh inactive, TRHR ag inactive and TRPML1 ag inactive.
C=C1C=C(C(F)F)n2ncc(C(=O)NCc3ccc(Cl)cc3)c2N1 was read as TRPML1 ag inactive.
For CCN(CC)c1ccc2cc(S(=O)(=O)c3ccc(Cl)cc3)c(=O)oc2c1 the results were TRHR PAM inactive, TRPML1 inh inactive, TRHR ag 110 and TRPML1 ag inactive.
Screening O=CNc1ccc(/C=C/c2ccnc3ccccc23)cc1 returned TRPML1 ag inactive.
For CCOC(=O)N1CCN(C(=O)CNS(=O)(=O)c2cccs2)CC1 the results were TRHR PAM inactive, TRPML1 inh inactive, TRHR ag inactive and TRPML1 ag inactive.
COc1cc(OC)c(/C=C/c2ccc3ccccc3[n+]2C)c(OC)c1 was read as TRPML1 ag inactive.
For CCCNC(=O)c1nc(C)n(-c2cc(Cl)cc(Cl)c2)n1 the results were TRHR PAM inactive, TRPML1 inh inactive, TRHR ag inactive and TRPML1 ag inactive.
`Cc1c(O)ccc2c1OC(C)(C)CC2` gave TRPML1 ag inactive.
Cc1nn2c(-c3cccc(NC(=O)c4ccc(Cl)cc4)c3)nnc2c2ccccc12 was read as TRHR PAM 42, TRPML1 inh inactive, TRHR ag inactive and TRPML1 ag inactive.
For c1cc2c3c(c1)CCCN3CCC2 the results were TRPML1 ag inactive.
For CCC(C)C(NC(=O)c1ccccc1NC(=O)c1ccc(OC)cc1)C(=O)NCCCn1ccnc1 (stereo not given) the results were TRHR PAM 39, TRPML1 inh inactive, TRHR ag inactive and TRPML1 ag inactive.
Screening O=C(NC1CC1)c1c[nH]c2ccc(S(=O)(=O)Nc3cccc(C(F)(F)F)c3)cc2c1=O returned TRHR PAM 40.3, TRPML1 inh inactive, TRHR ag inactive and TRPML1 ag inactive.
For CC(C)(C)n1ncc2c(=O)n(Cc3ccc(F)c(F)c3F)cnc21 the results were TRPML1 inh inactive and TRPML1 ag inactive.
For COC(=O)c1ccc(C)cc1C1CN=NC12Cc1cc(C)ccc1C2=O (stereo not given) the results were TRPML1 inh inactive and TRPML1 ag 95.4.

High-throughput results from PubChem.
